Only some compounds are listed: those with a hit (about 2.4% of all), similar ones and a draw of the others.
D2 antagonist – HTS Assay for Allosteric Antagonists of the Human D2 Dopamine Receptor: Primary Screen for Antagonists | D(2) dopamine receptor (Homo sapiens), P14416 | HEK293 TREx D2 cells, calcium flux, dopamine EC80 | inhibition, % at 10 µM | 340,000 tested, 2% active | AID 485344, 2010; in the data active means inhibition above about 30%; inactive means below that, where a call was filed
Target sequence (P14416 whole entry, looked up): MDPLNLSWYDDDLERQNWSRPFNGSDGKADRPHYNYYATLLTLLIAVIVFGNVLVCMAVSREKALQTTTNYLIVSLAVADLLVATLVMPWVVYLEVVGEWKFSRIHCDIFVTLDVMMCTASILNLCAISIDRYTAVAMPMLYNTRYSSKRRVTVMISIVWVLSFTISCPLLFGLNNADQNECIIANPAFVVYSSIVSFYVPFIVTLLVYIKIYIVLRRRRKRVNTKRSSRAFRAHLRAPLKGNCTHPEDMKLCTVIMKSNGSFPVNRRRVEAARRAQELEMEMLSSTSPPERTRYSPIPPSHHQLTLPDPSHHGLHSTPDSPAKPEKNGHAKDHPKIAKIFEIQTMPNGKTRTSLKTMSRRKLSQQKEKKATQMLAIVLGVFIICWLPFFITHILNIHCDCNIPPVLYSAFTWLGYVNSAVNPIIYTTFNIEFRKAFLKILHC
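Antagonism is scored as inhibition of an EC80 dopamine-evoked calcium signal in a force-coupled, tetracycline-inducible HEK293 T-REx D2 line, with compound present 180 s before agonist.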
D2 PAM-1 – HTS Assay for Positive Allosteric Modulators of the Human D2 Dopamine Receptor: Primary Screen for Potentiators; HEK293 T-REx D2, calcium flux, EC20 dopamine potentiation; D(2) dopamine receptor (Homo sapiens), P14416; 340,000 tested, 0.34% active; potentiation, % at 10 µM; AID 485347, 2010;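 active means potentiation over 3 SD above the plate norm, cut at about 30% in these data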
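Using a no-wash calcium dye in inducible, force-coupled HEK293 Trex cells expressing D2, we tracked fluorescence each second for 180 s after compound, then for 180 s after EC20 dopamine to detect augmented signalling.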
D2 PAM-2 – Beta-Arrestin HTS for Positive Allosteric Modulators of the Human D2 Dopamine Receptor: Potentiators. D(2) dopamine receptor (Homo sapiens), P14416. DiscoveRx D2 beta-arrestin cells, luminescence, 90 min; 100% = 57 uM dopamine signal. potentiation, % (test concentration not listed). 360,000 tested, 0.23% active. AID 624464, 2012; in the data active means potentiation above about 50%; inconclusive means mostly about 30% to 49%
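PathHunter beta-arrestin assay in DiscoveRx D2 cells. Compounds were added with an EC20 of dopamine (50 nM final) for 90 min at 37 deg C. Luminescence was read 1 h after detection reagent, with 57 uM dopamine as the EC100 control.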
D2 ag-1 – HTS Assay for Allosteric Agonists of the Human D2 Dopamine Receptor: Primary Screen for Agonists. AID 485358, 2010. 340,000 tested, 0.53% active. D(2) dopamine receptor (Homo sapiens), P14416. HEK293 T-REx D2 cells, calcium flux agonist mode. activation, % at 2 µM;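 active means activation over 3 SD above normal in the single-dose calcium agonist read, cut at about 30% in these data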
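Agonism is scored from calcium flux in a force-coupled, inducible HEK293 cell line expressing D2, read kinetically for 180 s after compound addition against dopamine controls.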
D2 ag-2 – Beta-Arrestin HTS for Positive Allosteric Modulators of the Human D2 Dopamine Receptor: Agonists; activation, % (concentration not given with the values); DiscoveRx PathHunter D2 beta-arrestin, luminescence, 90 min; 100% = 57 uM dopamine signal; AID 624465, 2012; 360,000 tested, 0.084% active; in the data active means activation above about 40%; inconclusive means between about 15% and that limit
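Agonist mode: compounds alone added to overnight-plated D2 PathHunter cells for 90 min at 37 C, with 57 uM final dopamine (EC100) defining full response. Beta-arrestin recruitment detected by chemiluminescent reagent, read after 1 h at ambient temperature.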
Large screens that a line does not name were inactive.

CCOc1ccc(N=C2NC(=O)C(CC(=O)Nc3ccccc3)S2)cc1 (centres undefined)	D2 PAM-1 39.2
O=c1cc2oc3cc(O)c(O)cc3c(-c3ccccc3[N+](=O)[O-])c-2cc1O	D2 antagonist 31.4
COc1ccc(CCNC(=O)CCc2c(C)c3cc4c(C)c(C)oc4cc3oc2=O)cc1OC	none (no result: D2 antagonist, D2 PAM-2, D2 ag-2)
CCOc1ccc(N(C)S(=O)(=O)c2ccc3c(c2)C(C)(C)C(=O)N3C)cc1	none (no result: D2 antagonist, D2 PAM-2, D2 ag-2)
O=C(Nc1ccccc1N1CCCC1)c1cc2ccccc2o1	none (no result: D2 PAM-1)
O=C(Nc1ccsc1C(=O)NC1CCCCC1)c1ccccc1	D2 antagonist 30.7
COc1cccc(-c2csc(-c3c(N)c(C(=O)c4ccccc4)n4ccccc34)n2)c1	none (no result: D2 antagonist, D2 PAM-2, D2 ag-2)
COc1ccc(OC)c(S(=O)(=O)NCCc2csc3nc(-c4ccccc4)nn23)c1	none (no result: D2 antagonist, D2 PAM-1, D2 PAM-2, D2 ag-2)
CCc1nn2c(=O)cc(COC(=O)c3ccccc3NC(=O)C3CCCCC3)nc2s1	none (no result: D2 antagonist, D2 PAM-2, D2 ag-2)
Cc1ccc(NC(=O)C2CCN(S(=O)(=O)c3cccc4nonc34)CC2)cc1	none (no result: D2 antagonist, D2 ag-1)
CC1CC(C)CN(C(=O)COC(=O)c2ccc([N+](=O)[O-])o2)C1 (centres undefined)	D2 antagonist 31
Cc1ccc(CNC(=O)C2CCN(S(=O)(=O)c3cccc4nonc34)CC2)cc1	none
Nc1c(C(=O)N2CCOCC2)sc2nc3c(cc12)CCCC3	D2 PAM-1 32.7
CC(=O)c1ccc(NC(=O)CCc2c(C)nc3c(c2C)c(=O)n(C)c(=O)n3C)cc1	none (no result: D2 antagonist, D2 PAM-2, D2 ag-2)
CN(C(=O)CN1CCN(c2cnn(-c3ccccc3)c(=O)c2Cl)CC1)C1CCS(=O)(=O)C1 (centres undefined)	D2 antagonist 33
CCC(=O)N(CCC1(C(C)C)CCOC(C)(C)C1)Cc1ccco1 (centres undefined)	none
CCCS(=O)(=O)c1nc(S(=O)(=O)c2ccc(C)cc2)c(N2CCN(CC)CC2)s1	D2 antagonist 67.4
COc1ccc(S(=O)(=O)N2CCN(C(=O)[C@@H]3CCC(=O)N3C3OC(=O)c4ccccc43)CC2)cc1 (some centres undefined)	D2 antagonist 51.5
COc1cc(OC)cc(C(=O)Nc2ccc([N+](=O)[O-])cn2)c1	D2 antagonist 50
COc1ccccc1CN=c1c([N+](=O)[O-])nn(-c2ccc3c(c2)OCCO3)n1O	D2 PAM-2 128.8, D2 ag-2 inconclusive
CN(c1ccc(OCC(=O)N2CCOCC2)cc1)S(=O)(=O)c1ccc(F)cc1	none
N#CCCCSc1ncccc1-c1nc2ccccc2[nH]1	none
CC(C)(C)C(=O)Nc1cccc(C(=O)OCc2cc(=O)n3nc(C4CC4)sc3n2)c1	none (no result: D2 antagonist, D2 PAM-2, D2 ag-1, D2 ag-2)
COc1ccc2c(C(=O)c3ccc(C)cc3)n(Cc3ccc(C(N)=O)cc3)[n+]([O-])c2c1	D2 antagonist 60
CC(=O)c1c(C)[nH]c(C(=O)Nc2nc(C)cs2)c1C	D2 antagonist 33
O=C1c2ccccc2C(=O)c2c(Nc3ccc(CCO)cc3)ccc(O)c21	D2 ag-2 41
O=C(NNC1CC(=O)N(c2ccc(Cl)cc2)C1=O)c1ccco1 (centres undefined)	none
COc1ccc(NC(=O)c2ccc3c(c2)OCO3)cc1Cl	D2 antagonist 39
CC1=C(C(=O)Nc2cccnc2)C(c2ccccc2)n2nc(SCc3ccccc3F)nc2N1 (centres undefined)	none (no result: D2 antagonist, D2 PAM-2, D2 ag-2)
CC1CCCCN1C(=O)c1ccccc1NC(=O)c1ccco1 (centres undefined)	D2 PAM-1 31
CCOC(=O)Cc1c(C)nc2c(-c3ccccc3)c(-c3ccccc3)[nH]n2c1=O	none
O=C(C1CC1)N1CCc2cc(Br)cc(S(=O)(=O)N3CCOCC3)c21	none (no result: D2 antagonist, D2 PAM-1, D2 ag-1)
COc1ccccc1NC(=O)CN(C)S(=O)(=O)c1ccc2c(c1)c(=O)n(C)c(=O)n2C	none (no result: D2 antagonist, D2 PAM-2, D2 ag-2)
CCC1Oc2nc(SC)nnc2-c2ccccc2N1C(=O)c1ccccc1 (centres undefined)	D2 antagonist 34.0
COc1ccc(NS(=O)(=O)c2coc(C(N)=O)c2)cc1Cl	D2 antagonist 31

Assay outcomes (PubChem BioAssay)
